Data from PubChem BioAssay (NCI).
The panel holds about 83,000 compounds, 20% with a hit somewhere; the sample as a whole holds those more often.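 Method: cells in 96-well plates; compound added at one concentration; 48 h incubation; percent growth measured; values under 10 scored active.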 Unmarked numbers belong to inactive results. Calls of active or inactive are those of the source.

system: MDA-MB-468 breast; assay: NCI-60 one-dose screen, 48 h (100 = growth as untreated, 0 = no growth, -100 = all killed); conditions: 10 µM unless noted

Row | Compound | growth
1 | O=C(Nc1ccc(-n2cc(-c3ccncc3)c(-c3ccc(O)c(Cl)c3)n2)cc1)c1cc(Cl)cc(Cl)c1 | 50.6%
2 | COc1ccc(Cn2c(NCCCN(C)C)nc(=O)n(Cc3ccc(F)cc3)c2=O)cc1 | 85.8%
3 | Cc1cc(Nc2ccc(F)cc2)nc(N2CCN(c3ccnc4cc(Cl)ccc34)CC2)n1 | 17.6%
4 | CCCCC(CC#N)(CCC)CCC | 112%
5 | Cc1ccc(C(=O)Nc2ccc(CNCCN3CCOCC3)c(C(F)(F)F)c2)cc1C#Cc1cnc2cccnn12 | -21% (active)
6 | Cc1cc(-c2cc(C)c(N)cc2C)c(C)cc1N | 61%
7 | COc1cccc(-c2nc3sccn3c2-c2ccnc(NCCN3CCCN(C)S3(=O)=O)n2)c1 | 75.6%
8 | CCCCC(=O)c1ccco1 | 95.1%
9 | COc1cc2c(c(OC)c1OC)CCC(c1cccc(C(=O)Nc3ccc([N+](=O)[O-])cc3)c1)O2 (stereo not given) | 38.2%
10 | CC(=O)OC[C@]1(C)C=C2C(=O)[C@](C)(O)C3(CC3)C(C)=C2[C@H]1OC(C)=O | 21.6%
11 | CCCCCc1ccc(S(=O)(=O)Nc2cccc(-c3csc(NC(=O)CN4CCN(CCO)CC4)n3)c2)cc1 | 84.8%
12 | COc1cccc(NC(=O)c2sc3nc4c(cc3c2N)C(O)CCC4)c1 (stereo not given) | 48.6%
13 | Nc1c(C(=O)Nc2ccccn2)sc2nc3c(cc12)CCCCCC3 | 8.53% (active)
14 | CC/C=C\CCC/C=C1/C(=O)C=C[C@@H]1C/C=C\CCCC(=O)OC | 68.7%
15 | C/C=C(/C)C(=O)OC1C=C(CO)C(=O)C(OC(=O)C(C)(O)C(C)Cl)C1C(C)C (stereo not given) | -51.9% (active)
16 | CN(CCCNC(=O)Cc1ccc2ccc3cccc4ccc1c2c34)CCCNc1cc(-c2ccc3ccccc3c2)nc2ccccc12 | -78.4% (active)
17 | CCCCCCC1(C)NCCO1 (stereo not given) | 103%
18 | C1CCCCNCCC1 | 98.6%
19 | c1ccc(OCCC[P+](c2ccccc2)(c2ccccc2)c2ccccc2)cc1 | -7.95% (active)
20 | Cc1ccc(N(CSc2ccc(Cl)cc2)CSc2ccc(Cl)cc2)cc1 | 91.5%

Row | Compound | growth
21 | CCOC(=O)C1(C(=O)OCC)N=C(c2ccccc2)C=C1c1ccccc1 | 94.1%
22 | NC(=O)NC1(C(=O)O)CCCC1 | 119%
23 | CNCC[C@H](Oc1cccc2ccccc12)c1cccs1 | 82%
24 | N/C(=N\c1nc2ccccc2s1)NC(=O)Nc1cccc2ccccc12 | 3.96% (active)
25 | CC1(C)C=Cc2cc(/C(N)=N/C(N)=N/c3nc4ccccc4s3)ccc2O1 | 74.1%
26 | Nc1cc2c(cc1Br)-c1c(C(=O)O)cccc1C2O (stereo not given) | 74.6%
27 | CCOC(=O)C(C)(CSSCC(C)(NC(=O)c1ccc2ccccc2c1)C(=O)OCC)NC(=O)c1ccc2ccccc2c1 (stereo not given) | 109%
28 | CO[C@H]1C[C@@H]2CC[C@@H](C)[C@@](O)(O2)C(=O)C(=O)N2CCCC[C@H]2C(=O)O[C@H]([C@H](C)C[C@@H]2CC[C@@H](OC(=O)C(C)(CO)CO)[C@H](OC)C2)CC(=O)[C@H](C)/C=C(\C)[C@@H](O)[C@@H](OC)C(=O)[C@H](C)C[C@H](C)\C=C/C=C/C=C/1C | 0.224% (active)
29 | Cc1ccc(C(O)C2=CC(=O)c3ccccc3C2=O)cc1 (stereo not given) | 96.5%
30 | NC(=S)N/N=C/c1ccc(OC(=O)COc2cc(Cl)c(Cl)cc2Cl)cn1 | -0.374% (active)
31 | O=C(Nc1cccc(-n2cc(-c3ccncc3)c(-c3ccc(O)c(Cl)c3)n2)c1)Nc1ccc(Cl)c(C(F)(F)F)c1 | 10%
32 | C#CCOc1ccc2ncnc(Nc3cccc(NC(=O)C=C)c3)c2c1 | 41.6%
33 | C#C[C@]1(O)CC[C@H]2[C@@H]3CC=C4c5sc(Nc6cccc(Cl)n6)nc5CC[C@]4(C)[C@H]3CC[C@@]21C | 23.3%
34 | Clc1ccccc1-c1nc(Nc2nc3ccccc3s2)nc(C(Cl)(Cl)Cl)n1 | -24.6% (active)
35 | O=C1Nc2ccccc2/C1=C/c1cn(C(=O)c2c(Cl)cccc2Cl)c2ccccc12 | 32.7%
36 | O=C(Nc1ccc(F)cc1)c1c(NC(=O)C(F)(F)F)sc2c1CCCCC2 | -17% (active)
37 | CCN(CC)Cc1cc(C=C2C(=O)NC(=S)NC2=O)cc(OC)c1O | 108%
38 | Cc1c(C(N)=O)sc2c1c(=O)n(Cc1ccccc1)c1nnc(S(C)(=O)=O)n21 | 57.1%
39 | O=C(/C=C/c1csc(Br)n1)NO | 19%
40 | CN1CCN(c2nc(-c3ccncc3)nc3sc4c(c23)CCCCCC4)CC1 | 62.7%
